Over roughly 81,000 sequences, “one-hybrid fitness for binding parS DNA” has its median near -0.17; the highest 2% begin near 0.51. The list comes from a sample in which the highest values are over-represented; it also holds similar and randomly drawn sequences.
B1: Caulobacter ParB omega fusion; a variant is named by its letters at X, in order, B8GW30 (parent)
chain: MESVVVGEPGMSEGRRGLGRGLSALLGEVDAAPAQAPGEQLGGSREAPIEILQRNPDQPRRTFREEDLEDLSNSIREKGVLQPILVRPSPDTAGEYQIVAGERAWRAAQRAGLKTVPIMVRELDDLAVLEIGIIENVQRADLNVLEEALSYKVLMEKFERTQENIAQTIGKSXSHVANXMRLLXLPDEVQSYLVSGELTAXHARAIAAAADPVALAKQIIEGGLSVRETEALARKAPNLSAGKSKGGRPPRVKDTDTQALESDLSSVLGLDVSIDHRGSTGTLTITYATLEQLDDLCNRLTRGI

Variants of: B1
Assay: one-hybrid fitness for binding parS DNA (scaled: cognate 1, non-cognate 0); higher = stronger binding
Conditions: with parS DNA site
Summary of the method: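 Fitness here means the log change in variant-to-wild-type read ratio between plasmids sequenced before and after selection. That scale was set so cognate equals 1 and non-cognate equals 0. The selection was a bacterial one-hybrid screen of Caulobacter ParB libraries, four specificity codons randomised, in E. coli USO carrying a HIS3 reporter with the site 19 bp from the promoter, grown 48 hours at 37°C on M9-minus-histidine with 0.1 mM IPTG and 5 mM 3-AT.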

one-hybrid fitness for binding parS DNA, 0.756:
RWCS

one-hybrid fitness for binding parS DNA, ≤ 0.2:
MFMG
RFCF
TLGM
RDGC
RKGF
RKGR
RSGP
RPGC
RMGL
QVMA
QTTD
LGCG
PLWY
QQVF
HPKR
DNQS
YLEP
MTEN
RRGQ
RRGR
RLGK
RHGK
DSNT
KDLS
GQVC
YDLG
KTAM
NFGC
RFGR
NLSL
LPEL
PHQK
LEDW
EWQP
ATNC
RIHP
RIHH
RMHP
RHHP
RPHT
RHHH
REHT
RGFW
HQMY
VSHP
WWRR
LLVS
PHSW
HGMV
SLSC
PKWC
SQSD
HHCS
CACK
TVNL
YQLS
RSHD
RTHK
PPLK
HGKG
TTRW
YNRL
YMLS
RPKG
RSKR
RSKQ
NLKV
YAAA
TCWR
WDTT
VAYM
AACS
GVIV
RGFD
RGAH
RGFH
RGAD
QGMN
VPQV
SYEL
RWYH
RWSP
RWID
RWWF
RWSH
RWWN
STYW
GPTL
TSHS
QPMV
PMGR
YPVG
LLPR
RWGH
RWNH
RWLH
RWND
RWGP
RWHD
PKTI
VLLV
HQHT
AWSC
PQNR
MNVS
TRQG
HPNK
VARE
RWQH
RWDN
RWCN
RWRP
RWQP
RWDP
RWCP
CKLV
MLGM
PIWC
MSNM
WLDE
REVA
RPVA
RGVA
SKAI
SIHL
MVSE
GMRV
ETNG
CGAE
RCKD
RSKD
RPKS
AQTD
DWLL
YIPE
CIRT
PNRV
RGLR
RGKH
RGCF
RGCK
RGLM
ESDG
QSSQ
TSPP
GLPL
LLVN
YATP
THMC
ASRN
HKPA
RGHY
RGHR
RGAQ
SREL
FTNN
MTRS
DMPV
RDMM
LDNS
QVVM
RGQK
RGGM
RGSK
RGGR
RGSF
RGQF
AAYP
DGHR
LCSR
YTPT
AYYS
SYRV
VSYR
NTNS
DTLA
NMLA
RPLA
NALA
NTLA
PNHR
LLEW
GIRG
DQFS
PYSY
GART
NSRV
IMIV
ICQC
SFLA
DFLA
NHLA
DLLA
RELA
RDLA
DHLA
YYAL
HRNR
VLTI
QANF
MFMS
QQVT
TCGR
KIYR
FHCT
NRQF
THLI
RMEQ
QDTM
VKRS
HTGH
RANP
RADP
RANH
RADH
YHVS
SKAT
RCTR

one-hybrid fitness for binding parS DNA, 0.908:
RTHT

one-hybrid fitness for binding parS DNA, 0.798:
RGRC

one-hybrid fitness for binding parS DNA, 0.534:
RGCC

one-hybrid fitness for binding parS DNA, 0.429:
RHGY

one-hybrid fitness for binding parS DNA, 0.59:
RGHC

one-hybrid fitness for binding parS DNA, 0.581:
RCVA

one-hybrid fitness for binding parS DNA, 0.609:
RWIS
RMLA
RCLA

one-hybrid fitness for binding parS DNA, 0.223:
RWYN

one-hybrid fitness for binding parS DNA, 0.644:
RWWS

one-hybrid fitness for binding parS DNA, 0.966:
RADS

one-hybrid fitness for binding parS DNA, 0.473:
RAGY

one-hybrid fitness for binding parS DNA, 0.68:
RWGS

one-hybrid fitness for binding parS DNA, 0.946:
RMHT

one-hybrid fitness for binding parS DNA, 0.672:
RGSC

one-hybrid fitness for binding parS DNA, 0.803:
RWYS

one-hybrid fitness for binding parS DNA, 0.912:
RWSS

one-hybrid fitness for binding parS DNA, 0.591:
RSLA

one-hybrid fitness for binding parS DNA, 0.955:
RIGC
RWRS

one-hybrid fitness for binding parS DNA, 0.401:
RWRN

one-hybrid fitness for binding parS DNA, 0.533:
RHLA
RFLA

one-hybrid fitness for binding parS DNA, 0.76:
RWDS

one-hybrid fitness for binding parS DNA, 0.315:
RMGM
RRPY

one-hybrid fitness for binding parS DNA, 0.827:
RKGC

one-hybrid fitness for binding parS DNA, 0.317:
RTHM

one-hybrid fitness for binding parS DNA, 0.868:
RWQS

one-hybrid fitness for binding parS DNA, 0.353:
RVEY

one-hybrid fitness for binding parS DNA, 0.936:
RIHT

one-hybrid fitness for binding parS DNA, 0.274:
RMHH
RDKG
RSKH

one-hybrid fitness for binding parS DNA, 0.247:
RAGF

one-hybrid fitness for binding parS DNA, 0.836:
RCKS

one-hybrid fitness for binding parS DNA, 0.612:
RALA

one-hybrid fitness for binding parS DNA, 0.96:
RANS

one-hybrid fitness for binding parS DNA, 0.8:
RWLS

one-hybrid fitness for binding parS DNA, 0.208:
RSGH

one-hybrid fitness for binding parS DNA, 0.537:
RGLC

one-hybrid fitness for binding parS DNA, 0.883:
RSKS

one-hybrid fitness for binding parS DNA, 0.454:
RGFC

one-hybrid fitness for binding parS DNA, 0.422:
RGIC

one-hybrid fitness for binding parS DNA, 0.595:
RTLA

one-hybrid fitness for binding parS DNA, 0.956:
RSGC

one-hybrid fitness for binding parS DNA, 0.906:
RCHT

one-hybrid fitness for binding parS DNA, 0.876:
RSHT

one-hybrid fitness for binding parS DNA, 0.926:
RWNS

one-hybrid fitness for binding parS DNA, 0.833:
RGKC

one-hybrid fitness for binding parS DNA, 0.896:
RHGC

one-hybrid fitness for binding parS DNA, 0.944:
RSKG

one-hybrid fitness for binding parS DNA, 0.649:
RGQC

one-hybrid fitness for binding parS DNA, 0.444:
RWPS

one-hybrid fitness for binding parS DNA, 0.449:
RGEC

one-hybrid fitness for binding parS DNA, 0.229:
WKKW

one-hybrid fitness for binding parS DNA, 0.412:
RSHN

one-hybrid fitness for binding parS DNA, 0.97:
RCGC
RLGC

one-hybrid fitness for binding parS DNA, 0.584:
RGFS
RGAC

one-hybrid fitness for binding parS DNA, 0.352:
RLGM

one-hybrid fitness for binding parS DNA, 0.217:
RGPC

one-hybrid fitness for binding parS DNA, 0.313:
RWLN

one-hybrid fitness for binding parS DNA, 0.527:
RGYC

one-hybrid fitness for binding parS DNA, 0.605:
RLLA

one-hybrid fitness for binding parS DNA, 0.467:
RGDC

one-hybrid fitness for binding parS DNA, 0.504:
RGWC

one-hybrid fitness for binding parS DNA, 0.234:
RIGF

one-hybrid fitness for binding parS DNA, 0.716:
RGNC

one-hybrid fitness for binding parS DNA, 0.968:
RAGC

one-hybrid fitness for binding parS DNA, 0.89:
RCKG

one-hybrid fitness for binding parS DNA, 0.894:
RWHS

one-hybrid fitness for binding parS DNA, 0.952:
RMGC

one-hybrid fitness for binding parS DNA, 0.594:
RGGC

one-hybrid fitness for binding parS DNA, 0.452:
RNLA

one-hybrid fitness for binding parS DNA, 0.384:
RWLA

one-hybrid fitness for binding parS DNA, 0.268:
RIGM

one-hybrid fitness for binding parS DNA, 0.515:
RSVA

one-hybrid fitness for binding parS DNA, 0.869:
RHHT

one-hybrid fitness for binding parS DNA, 0.301:
RWHN

one-hybrid fitness for binding parS DNA, 0.445:
RGVC

one-hybrid fitness for binding parS DNA, 0.734:
RGAS

one-hybrid fitness for binding parS DNA, 0.321:
RGNN

one-hybrid fitness for binding parS DNA, 0.593:
RRGC

one-hybrid fitness for binding parS DNA, 0.882:
RFGC

Reference: a collection of fitness landscapes (doi:10.1016/j.celrep.2020.107928)
